# Experimental data taken from PubChem BioAssay (NCI).
# About 79,000 compounds went through this panel and 15% of them were active in at least one assay; those are over-represented in the sample as a whole. Values without a mark were called inactive. The source made the active and inactive calls. Rule as the data show it: active = growth inhibition above about 70%; inactive = the rest.
# Legend:
# [1] = NCI Yeast Anticancer Drug Screen. Data for the rad52 strain (AID 147);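 also: 0% = growth of vehicle-treated control cultures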; details: S. cerevisiae rad52 mutant growth inhibition, active compounds read high
# In short: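 Measured: yeast growth inhibition. System: strain with a defined DNA damage repair alteration. Reference: vehicle-treated control cultures.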
# [2] = NCI Yeast Anticancer Drug Screen. Data for the wt1 strain (AID 149);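 also: 0% = growth of vehicle-treated wt1 cultures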; details: S. cerevisiae wt1 strain (SPY 50644) growth inhibition, active compounds read high
# In short: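 Measured: growth of wt1 yeast under compound versus vehicle treatment, reported as inhibition.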
# [3] = NCI Yeast Anticancer Drug Screen. Data for the rad50EPP+ strain (AID 151);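 also: 0% = growth of vehicle-treated control cultures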; details: S. cerevisiae rad50 mutant strain, active compounds read high
# In short: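 One strain with a rad50 alteration (rad50EPP+) was compound-treated, its growth then compared to that of vehicle controls.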
# [4] = NCI Yeast Anticancer Drug Screen. Data for the rad50 strain (AID 155);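 also: 0% = growth of vehicle-only cultures of the same strain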; details: S. cerevisiae rad50 strain growth inhibition, active compounds read high
# In short: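 Growth of the mutant yeast was measured after compound exposure and referenced to vehicle-treated cultures.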
# [5] = NCI Yeast Anticancer Drug Screen. Data for the mec2-1 strain (AID 157); details: S. cerevisiae mec2-1 strain, active compounds read high
# In short: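 Test agents were screened against the mec2-1 yeast strain, with defined DNA repair or cell cycle alteration. Growth was scored as inhibition against vehicle-only controls.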
# [6] = NCI Yeast Anticancer Drug Screen. Data for the rad14 strain (AID 159);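 also: 0% = growth of vehicle-treated control cultures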; details: S. cerevisiae rad14 strain growth inhibition, active compounds read high
# In short: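 Here, inhibition of yeast growth was measured after compound exposure, using a strain with a genetic defect in DNA damage repair and vehicle-treated cultures as the reference.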
# [7] = NCI Yeast Anticancer Drug Screen. Data for the sgs1 mgt1 strain (AID 161);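 also: 0% = growth of cultures given vehicle only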; details: S. cerevisiae sgs1 mgt1 strain, active compounds read high
# In short: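 Genetically altered yeast, compound exposure, growth inhibition relative to vehicle.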
# [8] = NCI Yeast Anticancer Drug Screen. Data for the CLN2oe strain (AID 163);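 also: 0% = growth of vehicle-only control cultures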; details: S. cerevisiae CLN2oe strain, active compounds read high
# In short: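 Here, growth inhibition in a cell-cycle-altered yeast strain after compound exposure was quantified against vehicle control growth.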
# [9] = NCI Yeast Anticancer Drug Screen. Data for the cln2 rad14 strain (AID 165);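 also: 0% = growth equal to vehicle treated cultures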; details: S. cerevisiae cln2 rad14 strain, active compounds read high
# In short: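 Growth of compound-exposed yeast (cln2 rad14 genotype) measured and expressed as inhibition relative to vehicle.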
# [10] = NCI Yeast Anticancer Drug Screen. Data for the bub3 strain (AID 167); details: S. cerevisiae bub3 mutant strain, active compounds read high
# In short: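 Whole-cell yeast assay. The mutant strain was incubated with compounds, and growth inhibition was determined by comparison with vehicle-treated cells.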
# [11] = NCI Yeast Anticancer Drug Screen. Data for the wt2 strain (AID 169);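 also: 0% = growth of vehicle-treated yeast cultures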; details: S. cerevisiae wt2 strain growth inhibition, active compounds read high
# In short: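 Genetically defined yeast strains from a DNA-repair/cell-cycle panel were used. Compound-exposed yeast growth was measured, and the inhibition was calculated relative to vehicle treatment.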
# [12] = NCI Yeast Anticancer Drug Screen. Data for the mlh1 strain (AID 171);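 also: 0% = growth of vehicle-treated control cultures of the same strain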; details: S. cerevisiae mlh1 strain growth inhibition, active compounds read high
# In short: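 Here the genetically defined yeast mutant is grown with each compound, and the extent to which its growth falls below that of vehicle-exposed cells is reported.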
# [13] = NCI Yeast Anticancer Drug Screen. Data for the sgs1 strain (AID 173);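 also: 0% = growth of vehicle-only control cultures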; details: S. cerevisiae sgs1 mutant, active compounds read high
# In short: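 Relative growth inhibition, referenced to vehicle, was determined in a yeast strain with a defined alteration affecting DNA damage repair or cell cycle control after compound exposure.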
# [14] = NCI Yeast Anticancer Drug Screen. Data for the mlh1 rad18 strain (AID 175); details: S. cerevisiae mlh1 rad18 strain growth inhibition, active compounds read high
# In short: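 In this whole-cell yeast screen, a strain with altered DNA damage repair is challenged with compound, and its growth is measured against matched vehicle-treated controls.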
# [15] = NCI Yeast Anticancer Drug Screen. Data for the rad18 strain (AID 177); details: S. cerevisiae rad18 mutant growth inhibition, active compounds read high
# In short: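 Screen uses a yeast strain with a defined lesion in DNA damage repair; compound effect is read as loss of growth compared to untreated vehicle cultures.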
# [16] = NCI Yeast Anticancer Drug Screen. Data for the mgt1 strain (AID 153); details: S. cerevisiae mgt1 mutant growth inhibition, active compounds read high
# In short: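 After exposure of the mgt1 yeast mutant to compound, growth was measured and reported as inhibition compared with vehicle controls.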
# [17] = at 5.0 µM (retest, dose inferred, filed as 0.5)
# [18] = at 50.0 µM (retest, dose inferred, filed as 5.0)
smiles,measurement,setting,value
Cc1cc(NCCCN(C)C)c2ccc3c(ccc4c(NCCCN(C)C)cc(C)nc43)c2n1,growth inhibition,[1]; at 1.2 µM,6%
same,growth inhibition,[1]; at 3.7 µM,21%
same,growth inhibition,[1]; at 11.0 µM,17%
same,growth inhibition,[1]; at 33.0 µM,19%
same,growth inhibition,[1]; at 100.0 µM,47%
same,growth inhibition,[2]; at 1.2 µM,22%
same,growth inhibition,[2]; at 3.7 µM,18%
same,growth inhibition,[2]; at 11.0 µM,15%
same,growth inhibition,[2]; at 33.0 µM,9%
same,growth inhibition,[2]; at 100.0 µM,27%
same,growth inhibition,[3]; at 1.2 µM,6%
same,growth inhibition,[3]; at 3.7 µM,6%
same,growth inhibition,[3]; at 11.0 µM,11%
same,growth inhibition,[3]; at 33.0 µM,-26%
same,growth inhibition,[3]; at 100.0 µM,22%
same,growth inhibition,[4]; at 1.2 µM,21%
same,growth inhibition,[4]; at 3.7 µM,17%
same,growth inhibition,[4]; [17],11%
same,growth inhibition,[4]; at 11.0 µM,17%
same,growth inhibition,[4]; at 33.0 µM,21%
same,growth inhibition,[4]; [18],90% (active)
same,growth inhibition,[4]; at 50.0 µM,55.9%
same,growth inhibition,[4]; at 100.0 µM,59%
same,growth inhibition,[5]; at 1.2 µM,7%
same,growth inhibition,[5]; at 3.7 µM,15%
same,growth inhibition,[5]; [17],5%
same,growth inhibition,[5]; at 11.0 µM,11%
same,growth inhibition,[5]; at 33.0 µM,12%
same,growth inhibition,[5]; [18],31%
same,growth inhibition,[5]; at 50.0 µM,25.6%
same,growth inhibition,[5]; at 100.0 µM,35%
same,growth inhibition,[6]; at 1.2 µM,2%
same,growth inhibition,[6]; at 3.7 µM,3%
same,growth inhibition,[6]; at 11.0 µM,15%
same,growth inhibition,[6]; at 33.0 µM,22%
same,growth inhibition,[6]; at 100.0 µM,58%
same,growth inhibition,[7]; [17],7%
same,growth inhibition,[7]; [18],81% (active)
same,growth inhibition,[7]; at 50.0 µM,18.6%
same,growth inhibition,[8]; at 1.2 µM,-7%
same,growth inhibition,[8]; at 3.7 µM,-4%
same,growth inhibition,[8]; at 11.0 µM,-1%
same,growth inhibition,[8]; at 33.0 µM,17%
same,growth inhibition,[8]; at 100.0 µM,52%
same,growth inhibition,[9]; [17],8%
same,growth inhibition,[9]; [18],57%
same,growth inhibition,[9]; at 50.0 µM,19.1%
same,growth inhibition,[10]; at 1.2 µM,1%
same,growth inhibition,[10]; at 3.7 µM,11%
same,growth inhibition,[10]; [17],1%
same,growth inhibition,[10]; at 11.0 µM,9%
same,growth inhibition,[10]; at 33.0 µM,5%
same,growth inhibition,[10]; [18],31%
same,growth inhibition,[10]; at 50.0 µM,11.3%
same,growth inhibition,[10]; at 100.0 µM,22%
same,growth inhibition,[11]; at 1.2 µM,-57%
same,growth inhibition,[11]; at 3.7 µM,-39%
same,growth inhibition,[11]; at 11.0 µM,-63%
same,growth inhibition,[11]; at 33.0 µM,-40%
same,growth inhibition,[11]; at 100.0 µM,25%
same,growth inhibition,[12]; at 1.2 µM,15%
same,growth inhibition,[12]; at 3.7 µM,18%
same,growth inhibition,[12]; at 11.0 µM,23%
same,growth inhibition,[12]; at 33.0 µM,25%
same,growth inhibition,[12]; at 100.0 µM,37%
same,growth inhibition,[13]; at 1.2 µM,3%
same,growth inhibition,[13]; at 3.7 µM,10%
same,growth inhibition,[13]; at 11.0 µM,7%
same,growth inhibition,[13]; at 33.0 µM,8%
same,growth inhibition,[13]; at 100.0 µM,46%
same,growth inhibition,[14]; [17],10%
same,growth inhibition,[14]; [18],85% (active)
same,growth inhibition,[14]; at 50.0 µM,9.8%
same,growth inhibition,[15]; at 1.2 µM,10%
same,growth inhibition,[15]; at 3.7 µM,4%
same,growth inhibition,[15]; at 11.0 µM,2%
same,growth inhibition,[15]; at 33.0 µM,-8%
same,growth inhibition,[15]; at 100.0 µM,34%
COC1=C(N=[N+]=[N-])C(=O)c2ncccc2C1=O,growth inhibition,[2]; at 1.2 µM,3%
same,growth inhibition,[2]; at 3.7 µM,6%
same,growth inhibition,[2]; at 11.0 µM,10%
same,growth inhibition,[2]; at 33.0 µM,52%
same,growth inhibition,[2]; at 100.0 µM,92% (active)
same,growth inhibition,[3]; at 1.2 µM,31%
same,growth inhibition,[3]; at 3.7 µM,60%
same,growth inhibition,[3]; at 11.0 µM,89% (active)
same,growth inhibition,[3]; at 33.0 µM,94% (active)
same,growth inhibition,[3]; at 100.0 µM,95% (active)
same,growth inhibition,[16]; at 1.2 µM,10%
same,growth inhibition,[16]; at 3.7 µM,7%
same,growth inhibition,[16]; at 11.0 µM,31%
same,growth inhibition,[16]; at 33.0 µM,81% (active)
same,growth inhibition,[16]; at 100.0 µM,94% (active)
same,growth inhibition,[4]; at 1.2 µM,56%
same,growth inhibition,[4]; at 3.7 µM,84% (active)
same,growth inhibition,[4]; [17],86% (active)
same,growth inhibition,[4]; at 11.0 µM,93% (active)
same,growth inhibition,[4]; at 33.0 µM,94% (active)
same,growth inhibition,[4]; [18],95% (active)
same,growth inhibition,[4]; at 50.0 µM,82.2% (active)
same,growth inhibition,[4]; at 100.0 µM,95% (active)
same,growth inhibition,[5]; at 1.2 µM,6%
same,growth inhibition,[5]; at 3.7 µM,38%
same,growth inhibition,[5]; [17],38%
same,growth inhibition,[5]; at 11.0 µM,68%
same,growth inhibition,[5]; at 33.0 µM,93% (active)
same,growth inhibition,[5]; [18],94% (active)
same,growth inhibition,[5]; at 50.0 µM,85.5% (active)
same,growth inhibition,[5]; at 100.0 µM,96% (active)
same,growth inhibition,[6]; at 1.2 µM,-2%
same,growth inhibition,[6]; at 3.7 µM,10%
same,growth inhibition,[6]; at 11.0 µM,44%
same,growth inhibition,[6]; at 33.0 µM,91% (active)
same,growth inhibition,[6]; at 100.0 µM,96% (active)
same,growth inhibition,[7]; [17],42%
same,growth inhibition,[7]; [18],93% (active)
same,growth inhibition,[7]; at 50.0 µM,82.3% (active)
same,growth inhibition,[8]; at 1.2 µM,-5%
same,growth inhibition,[8]; at 3.7 µM,13%
same,growth inhibition,[8]; at 11.0 µM,26%
same,growth inhibition,[8]; at 33.0 µM,69%
same,growth inhibition,[8]; at 100.0 µM,95% (active)
same,growth inhibition,[9]; [17],24%
same,growth inhibition,[9]; [18],93% (active)
same,growth inhibition,[9]; at 50.0 µM,80.5% (active)
same,growth inhibition,[10]; at 1.2 µM,7%
same,growth inhibition,[10]; at 3.7 µM,18%
same,growth inhibition,[10]; [17],-4%
same,growth inhibition,[10]; at 11.0 µM,18%
same,growth inhibition,[10]; at 33.0 µM,72% (active)
same,growth inhibition,[10]; [18],88% (active)
same,growth inhibition,[10]; at 50.0 µM,78% (active)
same,growth inhibition,[10]; at 100.0 µM,94% (active)
same,growth inhibition,[11]; at 1.2 µM,-55%
same,growth inhibition,[11]; at 3.7 µM,-12%
same,growth inhibition,[11]; at 11.0 µM,49%
same,growth inhibition,[11]; at 33.0 µM,92% (active)
same,growth inhibition,[11]; at 100.0 µM,95% (active)
same,growth inhibition,[12]; at 1.2 µM,10%
same,growth inhibition,[12]; at 3.7 µM,6%
same,growth inhibition,[12]; at 11.0 µM,21%
same,growth inhibition,[12]; at 33.0 µM,80% (active)
same,growth inhibition,[12]; at 100.0 µM,94% (active)
same,growth inhibition,[13]; at 1.2 µM,8%
same,growth inhibition,[13]; at 3.7 µM,30%
same,growth inhibition,[13]; at 11.0 µM,56%
same,growth inhibition,[13]; at 33.0 µM,84% (active)
same,growth inhibition,[13]; at 100.0 µM,94% (active)
same,growth inhibition,[14]; [17],69%
same,growth inhibition,[14]; [18],95% (active)
